PMC4336329 (PLoS ONE, 2015)
Screen size: about 310,000 compounds; about 2,200 (0.71%) showed an effect of 50% or more. The effect is printed as a negative number. This excerpt belongs to a sample that is enriched for strong results.

molecular target: human ether-à-go-go-related gene (hERG) potassium channel (human, UniProt Q12809); assay: primary screen, population patch clamp on CHO cells stably expressing hERG; higher = less effect of the substance
Sequence (Q12809 whole entry, looked up): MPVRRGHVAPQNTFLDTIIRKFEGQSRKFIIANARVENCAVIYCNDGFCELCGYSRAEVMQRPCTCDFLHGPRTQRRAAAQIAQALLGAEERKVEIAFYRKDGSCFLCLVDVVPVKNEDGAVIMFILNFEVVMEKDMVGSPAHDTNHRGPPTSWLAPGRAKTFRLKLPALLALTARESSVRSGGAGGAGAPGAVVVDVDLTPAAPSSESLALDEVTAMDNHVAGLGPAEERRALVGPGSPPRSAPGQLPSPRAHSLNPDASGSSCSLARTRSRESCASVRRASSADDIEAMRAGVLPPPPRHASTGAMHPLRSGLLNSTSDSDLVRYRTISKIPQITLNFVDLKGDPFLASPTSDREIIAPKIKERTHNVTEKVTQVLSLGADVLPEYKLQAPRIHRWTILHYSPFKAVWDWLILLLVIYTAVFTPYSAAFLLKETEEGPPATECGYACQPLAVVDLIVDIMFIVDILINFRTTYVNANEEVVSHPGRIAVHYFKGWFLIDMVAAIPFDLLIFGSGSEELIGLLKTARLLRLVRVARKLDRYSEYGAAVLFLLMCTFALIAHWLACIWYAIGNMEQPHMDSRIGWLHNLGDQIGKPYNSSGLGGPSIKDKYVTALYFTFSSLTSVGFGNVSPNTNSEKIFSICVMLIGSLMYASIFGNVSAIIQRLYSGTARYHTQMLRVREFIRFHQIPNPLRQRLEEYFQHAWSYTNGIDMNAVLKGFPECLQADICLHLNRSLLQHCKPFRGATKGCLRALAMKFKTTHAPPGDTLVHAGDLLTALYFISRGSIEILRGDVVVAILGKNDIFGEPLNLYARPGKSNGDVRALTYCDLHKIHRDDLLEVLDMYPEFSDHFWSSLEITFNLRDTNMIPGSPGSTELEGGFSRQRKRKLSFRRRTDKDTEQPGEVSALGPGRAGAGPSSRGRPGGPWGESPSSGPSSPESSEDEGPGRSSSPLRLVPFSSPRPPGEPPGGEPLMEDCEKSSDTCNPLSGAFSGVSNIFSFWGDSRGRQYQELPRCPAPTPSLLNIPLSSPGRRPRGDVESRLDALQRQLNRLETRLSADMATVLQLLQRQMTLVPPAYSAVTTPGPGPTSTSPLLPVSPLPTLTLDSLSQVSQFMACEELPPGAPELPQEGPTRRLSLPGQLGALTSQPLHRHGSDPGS

Compound | hERG current change (%, negative = inhibition) at 1uM
CCOc1ccc(NC(=O)CN2CCN(c3ccc(F)cc3)CC2)cc1 | 11.4%
Cn1c(SCC(=O)NC2CC2)nnc1-c1ccccc1 | 6.86%
CC(C)C(OC(=O)c1cccs1)C(=O)NCc1ccco1 (stereo not shown) | 12.2%
OCCC1CN(Cc2cc3ccccc3o2)CCN1Cc1ccc(F)cc1 (stereo not shown) | 15.2%
CCCCN(C)Cc1c(C)[nH]c2c(ccc3ccccc32)c1=O | -56.1%
CCc1ccc(NC2=CC(=O)CC(c3ccco3)C2)cc1 (stereo not shown) | 12.9%
CCOc1ccc(CN2CCN(Cc3cnc(N4CCOCC4)s3)CC2CCO)cc1 (stereo not shown) | -19.2%
OCCC1CN(Cc2cccc(-c3ccco3)c2)CCN1Cc1ccsc1 (stereo not shown) | -17.3%
COCCc1ncc(CN2CCC(C(=O)Nc3ccc(-n4cccn4)cc3)CC2)cn1 | -5.56%
CCOC(=O)c1nc2cc3n(c(CC(C)C)c-2c1C)CC(C)=C3C.Cl | -54.2%
CSc1nc(NCc2ccccc2)c2c3c(sc2n1)CN(C)CC3 | -64.2%
CC(C)C[NH+]=c1cc(-c2ccccc2)oc2ccc(Cl)cc12.F[B-](F)(F)F | -81.1%
Cc1c(N(C)C)nc2ccccc2c1N.O=C(O)C(=O)O | -8.8%
COc1cccc(CNc2ccc([N+](=O)[O-])cc2C)c1 | 10.7%
COc1ccc(S(C)(=O)=O)cc1S(C)(=O)=O | 12.3%
CCOC(=O)N1CCC(N2CCCC(C(=O)c3cccc(OC)c3)C2)CC1 (stereo not shown) | -13.2%
N#Cc1c(N2CCCC(O)C2)nc(N)c2c(N)nc3c(c12)CC(=O)N3C12CC3CC(CC(C3)C1)C2 (stereo not shown) | 8.76%
CCN(CC)CCCn1c(SCC(=O)Nc2cccc(F)c2)nnc1-c1ccoc1C | -63%
Cc1ccc(NC(=O)c2noc(C(C)C)c2[N+](=O)[O-])cc1 | 4.81%
CC(=O)c1cccc(CN2CCC(CO)(CCOc3ccccc3)CC2)c1 | -3.07%
O=C(N/C(=C/c1ccc2c(c1)OCO2)C(=O)N1CCOCC1)c1cccs1 | 9.57%
CSC(=NC#N)N1CCN(c2ccc(Cl)cc2)CC1 | -6.45%
COc1ccc(-c2cc(C3CCN(Cc4ccc([N+](=O)[O-])cc4)CC3)[nH]n2)cc1 | -44.3%
O=C(c1ccc2c(c1)OCO2)C1CCCN(Cc2c(F)cccc2Cl)C1 (stereo not shown) | 0.9%
O=C(N/C(=C\c1ccc([N+](=O)[O-])cc1)C(=O)N1CCCCC1)c1ccccc1 | -73.2%
COc1ccc(CCC(=O)N2CCN(c3ccccc3)CC2)cc1OC | 13.5%
CN1CCN(Cc2ccccc2Sc2ccccc2)CC1.O=C(O)/C=C\C(=O)O | -68.1%
NC(=O)c1ccc(NC(=O)c2cc(S(=O)(=O)N3CCCCC3)ccc2N2CCOCC2)cc1 | 13.4%
